Source: PubChem BioAssay (NCATS)
Inconclusive results are not listed. A call without a number means that no potency is given here. Values without a mark were called inactive. Active and inactive are the calls of the source. Calls come from the whole dose curve; as a rule, active = well fitted cell-killing curve with a large enough effect; inconclusive = small, poorly fitted or top-dose-only effect, or effect the other way; inactive = no such curve, though single readings can be large or run the other way.

Legend:
[1] = Viability qHTS for spleen associated tyrosine kinase inhibitor (SYKi) naive MV4-11 cells (AID 1963823); note: nearly all actives have a fitted effect of over 40% in size
Procedure, shortened: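 Cells: MV4-11, SYK inhibitor naive, 500 per well. Treatment: library compounds, 72 hr, 37 C, 5% CO2. Read-out: CellTiter-Glo luminescence after 10 min RT.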

[2] = Viability qHTS for spleen associated tyrosine kinase inhibitor (SYKi) drug resistant MV4-11 cells (AID 1963824); note: nearly all actives have a fitted effect of over 35% in size
Procedure, shortened: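 CellTiter-Glo luminescence, read 10 min after reagent addition, reports viability after a 72 hr compound exposure. Cells are an MV4-11 line made resistant to SYK inhibition, seeded at 500 per well onto compound-containing plates.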
Potency is the fitted concentration of half-maximal effect.

Row | SMILES | Potency [1] | Potency [2] | viability (% of control) [1] | viability, % of control [2]
1 | OCc1ccc(O[C@@H]2O[C@H](CO)[C@@H](O)[C@H](O)[C@H]2O)cc1 | inactive | inactive | – | –
2 | C=C1C(=O)O[C@@H]2/C=C(\CO)CC/C=C(\CO)[C@H](OC(C)=O)C(OC(=O)C(C)CC)C12 (stereo partly drawn) | 5020 nM (active) | 2240 nM (active) | – | –
3 | COc1cc(Nc2cnc(C#N)c(O[C@H](C)CN(C)C)n2)ncc1-c1cnn(C)c1 | 934 nM (active) | 1320 nM (active) | – | –
4 | OC[C@@]1(O)CO[C@@H](OC[C@H]2O[C@@H](Oc3ccccc3)[C@H](O)[C@@H](O)[C@@H]2O)[C@@H]1O | inactive | inactive | – | –
5 | CC1=C(COC2OC(CO)C(O)C(O)C2O)C(C(CO)C(=O)O)CC1 (stereo not drawn) | inactive | inactive | – | –
6 | COC(=O)N/N=C/c1c[n+]([O-])c2ccccc2[n+]1[O-] | inactive | inactive | – | –
7 | OC[C@H]1O[C@@H](O[C@H]2[C@H](OCCc3ccccc3)O[C@H](CO)[C@@H](O)[C@@H]2O)[C@H](O)[C@@H](O)[C@@H]1O | inactive | inactive | – | –
8 | COc1ccc(C(=O)CC(=O)O)c2c1C=CC(C)(C)O2 | inactive | inactive | – | –
9 | COc1cc(O)cc(O[C@@H]2O[C@H](CO)[C@@H](O[C@@H]3OC[C@](O)(CO)[C@H]3O)[C@H](O)[C@H]2O)c1OC | inactive | inactive | – | –
10 | CC1OC(OCC2OC(OC3CCC4(C)C(CCC5(C)C4CC=C4C6CC(C)(C)CCC6(C(=O)OC6OC(CO)C(O)C(O)C6O)CCC45C)C3(C)CO)C(O)C(O)C2O)C(O)C(O)C1O (stereo not drawn) | – | – | 79.6% [at 9.25 µM] | 96.2% [at 9.25 µM]
11 | CC1=CC(=O)CC(C)(C)C1(O)CCC(C)O (stereo not drawn) | inactive | inactive | – | –
12 | O=C(O)CCc1c(C(=O)O)[nH]c2cc(Cl)cc(Cl)c12 | inactive | inactive | – | –
13 | C=C[C@H]1[C@H](O[C@@H]2O[C@H](CO)[C@@H](O)[C@H](O)[C@H]2O)OC=C(C(=O)OC)[C@H]1CC(=O)O | inactive | inactive | – | –
14 | CNCc1cc(-c2ccccc2F)n(S(=O)(=O)c2cccnc2)c1 | inactive | 13000 nM (active) | – | –
